# Assay results as given in PubChem BioAssay.
# “And” between values parts separate entries of the source, which are not always exact repeats. Equal entries are not always repeated. Inconclusive results are not listed. The source made the active and inactive calls. Unless noted, the limit is not given here; nearly all actives have AC50 up to about 26 µM.
# Legend:
# [1] = viability loss in pontine glioma line – cell-based, SU-DIPG-XVII, MIPE5.0, CellTiter-Glo, qHTS, dose response (AID 1347060); settings: CellTiter-Glo ATP luminescence;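 as to AC50: cells exposed to compound for 48 hours before viability readout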
# [2] = viability loss in pontine glioma line – cell-based, SU-DIPG-XIII, MIPE5.0, CellTiter-Glo, qHTS, dose response (AID 1347064; cut-off not given, nearly all actives have AC50 up to about 23 µM;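 as to AC50: cells exposed to compound for 48 hours before the viability read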); settings: CellTiter-Glo ATP luminescence
# [3] = viability loss in pontine glioma line – cell-based, SU-DIPG-XXV, MIPE5.0, CellTiter-Glo, qHTS, dose response (AID 1347065); settings: CellTiter-Glo ATP luminescence;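 also: cells exposed to compound for 48 hours before ATP readout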
# [4] = JHH-DIPG-1 glioma cell viability, MIPE5.0 library, CellTiter-Glo luminescence, qHTS (AID 1347067); settings: JHH-DIPG-1 glioma viability, CellTiter-Glo ATP luminescence;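 also: cells exposed to compound for 48 hours before readout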
# [5] = growth inhibition of DIPG cells – cell-based, MIPE5.0 library, qHTS (AID 1347068; cut-off not given, nearly all actives have IC50 up to about 30 µM;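 as to IC50: cells exposed to compound for 48 hours before viability readout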); settings: SU-DIPG-XXV viability
smiles,measurement,setting,value
CCCCCCCOc1ccc(CCC(N)(CO)CO)cc1C(F)(F)F,AC50,[1],8.33 µM (active)
same,AC50,[2],8.33 µM (active)
same,AC50,[3],9.34 µM (active)
same,AC50,[4],8.33 µM (active)
Cc1ccc(NC(=O)c2ccc3c(c2)OCCO3)cc1NC(=O)c1ccc2nc(OCCN3CCCC3)ccc2c1,AC50,[1],0.129 µM (active)
same,AC50,[2],0.229 µM (active)
same,AC50,[3],0.0645 µM (active)
same,AC50,[4],0.204 µM (active)
COc1ccccc1C(=O)Nc1cc2c(cc1N1CCNC[C@H]1C)n(C)c(=O)n2C,outcome,[1],inactive
same,outcome,[2],inactive
same,outcome,[3],inactive
same,outcome,[4],inactive
same,outcome,[5],inactive
CCOC(=N)c1nc2ccc3ncnc(Nc4cc(F)c(F)cc4Cl)c3c2s1,AC50,[1],16.6 µM (active)
same,AC50,[2],16.6 µM (active)
same,AC50,[3],11.8 µM (active)
same,AC50,[4],14.8 µM (active)
COc1ccc(S(=O)(=O)NCc2ccc(C(=O)NCCc3ccc(Cl)cn3)cc2)cc1,outcome,[1],inactive
same,outcome,[2],inactive
same,outcome,[3],inactive
same,outcome,[4],inactive
COc1ccc(-c2cc(C(O)C3CCCCN3)c3ccccc3n2)cc1 (stereo not drawn),AC50,[1],20.9 µM (active)
same,AC50,[2],16.6 µM (active)
same,AC50,[3],29.5 µM (active)
same,AC50,[4],7.42 µM (active)
CC1(C)OCCn2c1nc1c(N3CCOCC3)nc(-c3cnc(N)nc3)nc12,AC50,[1],3.72 µM (active)
same,AC50,[2],1.86 µM (active)
same,AC50,[3],1.48 µM (active)
same,AC50,[4],1.32 µM (active)
CCCCNc1ncc2c(-c3ccc(CN4CCN(C)CC4)cc3)cn(C3CCC(O)CC3)c2n1 (stereo not drawn),AC50,[1],1.48 µM (active) and 1.32 µM (active)
same,AC50,[2],2.35 µM (active) and 1.86 µM (active)
same,AC50,[3],742 nM (active) and 934 nM (active)
same,AC50,[4],3.32 µM (active) and 2.95 µM (active)
same,IC50,[5],3.32 µM (active)
COc1cccc2c1c(O)c(C(=O)N(C)c1ccc(C(F)(F)F)cc1)c(=O)n2C,outcome,[1],inactive
same,outcome,[2],inactive
same,outcome,[3],inactive
same,outcome,[4],inactive
O=C(COCC(=O)N1CCN(C(c2ccccc2)c2ccccc2)CC1)Nc1ccc(Cl)cc1C(=O)O,outcome,[1],inactive
same,outcome,[2],inactive
same,outcome,[3],inactive
same,outcome,[4],inactive
same,outcome,[5],inactive
CC(=O)c1cc2c(o1)C(=O)c1ccccc1C2=O,AC50,[1],3.32 µM (active)
same,AC50,[2],0.934 µM (active)
same,AC50,[3],2.95 µM (active)
same,AC50,[4],1.66 µM (active)
same,IC50,[5],2.95 µM (active)
C[C@H]1CN(C[C@H](Cc2ccccc2)C(=O)NCC(=O)O)CC[C@@]1(C)c1cccc(O)c1,outcome,[1],inactive
same,outcome,[2],inactive
same,outcome,[3],inactive
same,outcome,[4],inactive
same,outcome,[5],inactive
Cc1ccccc1-n1nc(-c2c(-c3ccc(F)cc3)nn3c2NC[C@@H](CO)C3)ccc1=O,outcome,[1],inactive
same,outcome,[2],inactive
same,outcome,[3],inactive
same,outcome,[4],inactive
same,outcome,[5],inactive
O=C(O)CC(C(=O)O)n1c(O)c(C2=c3cc(Br)ccc3=NC2=O)sc1=S (stereo not drawn),outcome,[1],inactive
same,outcome,[2],inactive
same,outcome,[3],inactive
same,outcome,[4],inactive
same,outcome,[5],inactive
CN[C@@H]1[C@@H](O)[C@@H](O[C@@H]2[C@@H](O)[C@H](O[C@H]3O[C@H](CN)[C@@H](O)[C@H](O)[C@H]3O)[C@@H](N)C[C@H]2NC(=O)C(O)CN)OC[C@]1(C)O (stereo partly drawn),outcome,[1],inactive
same,outcome,[2],inactive
same,outcome,[3],inactive
same,outcome,[4],inactive
same,outcome,[5],inactive
Clc1cccc(-c2ccc(-c3nnc(CCCc4ccc5cccnc5n4)o3)cc2)c1,outcome,[1],inactive
same,outcome,[2],inactive
same,outcome,[3],inactive
same,outcome,[4],inactive
same,outcome,[5],inactive
C[C@H](Nc1nc(N[C@H](C)C(F)(F)F)nc(-c2cccc(Cl)n2)n1)C(F)(F)F,outcome,[1],inactive
same,outcome,[2],inactive
same,outcome,[3],inactive
same,outcome,[4],inactive
same,outcome,[5],inactive
Nc1ncccc1-c1nc2ccc(-c3ccccc3)nc2n1-c1ccc(C2(N)CCC2)cc1,AC50,[1],11.8 µM (active)
same,AC50,[2],4.17 µM (active)
same,AC50,[3],2.95 µM (active)
same,AC50,[4],5.9 µM (active)
same,IC50,[5],20.9 µM (active)
CCN(C(=O)c1ccccc1OC)c1cc2c(cc1N1CCNC[C@H]1C)n(C)c(=O)n2C,outcome,[1],inactive
same,outcome,[2],inactive
same,outcome,[3],inactive
same,outcome,[4],inactive
same,outcome,[5],inactive
CC(=O)N1CCC[C@H]1C(=O)N[C@@H](Cc1cnc[nH]1)C(=O)N[C@@H](CO)C(=O)N[C@@H](CS)C(=O)N[C@@H](CC(N)=O)C(N)=O,outcome,[1],inactive
same,outcome,[2],inactive
same,outcome,[3],inactive
same,outcome,[4],inactive
same,outcome,[5],inactive
O=C(NO)c1ccc(C2=Nc3ccccc3Oc3ccccc32)cc1,AC50,[1],10.5 µM (active)
same,AC50,[2],5.25 µM (active)
same,AC50,[3],7.42 µM (active)
same,AC50,[4],11.8 µM (active)
same,IC50,[5],14.8 µM (active)
COc1ccc(C(=O)N2CCN(c3ccc4c(c3)CCC(=O)N4)CC2)cc1OC,outcome,[1],inactive
same,outcome,[2],inactive
same,outcome,[3],inactive
same,outcome,[4],inactive
same,outcome,[5],inactive
COc1cc(OC)c(/C=C/S(=O)(=O)Cc2ccc(OC)c(OP(=O)(O)O)c2)c(OC)c1,AC50,[1],0.0417 µM (active)
same,AC50,[2],0.0417 µM (active)
same,AC50,[3],0.0742 µM (active)
same,AC50,[4],0.059 µM (active)
same,IC50,[5],0.0742 µM (active)
Nc1ncnc(Nc2ccc(OCc3ccccc3)c(Cl)c2)c1/C=N/OCCN1CCOCC1,AC50,[1],23.5 µM (active)
same,AC50,[2],16.6 µM (active)
same,AC50,[3],16.6 µM (active)
same,AC50,[4],18.6 µM (active)
same,IC50,[5],14.8 µM (active)
CN(C)C1CCN(C(=O)c2ccc(NC(=O)Nc3ccc(-c4nc(N5CCOCC5)nc(N5CCOCC5)n4)cc3)cc2)CC1,AC50,[1],0.332 µM (active)
same,AC50,[2],0.833 µM (active)
same,AC50,[3],0.295 µM (active)
same,AC50,[4],0.417 µM (active)
same,IC50,[5],0.742 µM (active)
COc1cc(F)c(F)c(Nc2ccc(I)cc2F)c1NS(=O)(=O)C1(C[C@H](O)CO)CC1,AC50,[1],0.417 µM (active)
same,AC50,[2],0.235 µM (active)
same,AC50,[3],0.59 µM (active)
same,AC50,[4],0.209 µM (active)
same,IC50,[5],2.63 µM (active)
C[C@H](CN(C)C)Oc1nc(Nc2cc3cccc(Cl)c3cn2)cnc1C#N,AC50,[1],16.6 µM (active)
same,AC50,[2],13.2 µM (active)
same,AC50,[3],16.6 µM (active)
same,AC50,[4],8.33 µM (active)
same,outcome,[5],inactive
CNS(=O)(=O)c1ccc2c(c1)/C(=C/c1[nH]c3c(c1CCCN1CCN(C)CC1)CCCC3)C(=O)N2,AC50,[1],7.42 µM (active)
same,AC50,[2],8.33 µM (active)
same,AC50,[3],7.42 µM (active)
same,AC50,[4],10.5 µM (active)
same,outcome,[5],inactive
COc1cc(-c2cn(C)c(=O)c3cnccc23)cc(OC)c1CN(C)C,outcome,[1],inactive
same,outcome,[2],inactive
same,outcome,[3],inactive
same,outcome,[4],inactive
same,outcome,[5],inactive
Cc1cn(CCN2CCN(c3ccccc3-c3cc(C#N)cc(C(=O)NCCCN4CCCC4)c3)CC2)c2ccccc12,AC50,[1],8.33 µM (active)
same,AC50,[2],10.5 µM (active)
same,AC50,[3],7.42 µM (active)
same,AC50,[4],8.33 µM (active)
same,IC50,[5],7.42 µM (active)
FC(F)(F)c1ccc(Nc2nc(-c3c(C(F)(F)F)nc4ccccn34)cs2)cc1,AC50,[1],0.372 µM (active)
same,AC50,[2],14.8 µM (active)
same,AC50,[3],0.372 µM (active)
same,AC50,[4],1.86 µM (active)
same,IC50,[5],3.32 µM (active)
CC(C)Nc1cc(-c2c[nH]c(C(=O)N[C@H](CO)c3cccc(Cl)c3)c2)c(Cl)cn1,AC50,[1],1.48 µM (active)
same,AC50,[2],4.17 µM (active)
same,AC50,[3],3.32 µM (active)
same,AC50,[4],1.66 µM (active)
same,IC50,[5],14.8 µM (active)
Nc1nc(Nc2ccc3c(c2)CC[C@@H](N2CCCC2)CC3)nn1-c1cc2c(nn1)-c1ccccc1CCC2,AC50,[1],9.34 µM (active)
same,AC50,[2],16.6 µM (active)
same,AC50,[3],6.61 µM (active)
same,AC50,[4],20.9 µM (active)
same,IC50,[5],26.3 µM (active)
COc1ccc(N(C)c2nc(C)nc3ccccc23)cc1,AC50,[1],0.00833 µM (active)
same,AC50,[2],0.00934 µM (active)
same,AC50,[3],0.0059 µM (active)
same,AC50,[4],0.0105 µM (active)
same,IC50,[5],0.0166 µM (active)
Cc1ncc(NC(=O)c2cccc(C(F)(F)F)c2)cc1-c1cnc(OC2CCOCC2)c(N2CCOCC2)c1,AC50,[1],9.34 µM (active)
same,AC50,[2],5.25 µM (active)
same,AC50,[3],14.8 µM (active)
same,AC50,[4],4.68 µM (active)
same,IC50,[5],18.6 µM (active)
NC(=O)c1ccc2nc(-c3ccc(C4(N)CCC4)cc3)c(-c3ccccc3)n2n1,AC50,[1],13.2 µM (active)
same,AC50,[2],6.61 µM (active)
same,AC50,[3],7.42 µM (active)
same,AC50,[4],7.42 µM (active)
same,outcome,[5],inactive
COC(C)(C)CCn1nc(Nc2c(C)cccc2C)c2cnc(Nc3ccc(OCCN4CCCC4)c(F)c3)nc21,AC50,[1],16.6 µM (active)
same,AC50,[2],18.6 µM (active)
same,AC50,[3],14.8 µM (active)
same,AC50,[4],16.6 µM (active)
same,IC50,[5],16.6 µM (active)
C[C@@H](Oc1cc(C(=O)Nc2ccc(C(=O)N3CCN(C)CC3)cc2)nnc1N)c1c(Cl)ccc(F)c1Cl,AC50,[1],0.118 µM (active)
same,AC50,[2],0.417 µM (active)
same,AC50,[3],0.742 µM (active)
same,AC50,[4],16.6 µM (active)
same,IC50,[5],7.42 µM (active)
C[C@@H]1N=C(N)NC(N(C)C)=N1,outcome,[1],inactive
same,outcome,[2],inactive
same,outcome,[3],inactive
same,outcome,[4],inactive
same,outcome,[5],inactive
CC(C)(NS(=O)(=O)c1ccc2c(Cl)cnc(N=C(N)N)c2c1)C(=O)O,outcome,[1],inactive
same,outcome,[2],inactive
same,outcome,[3],inactive
same,outcome,[4],inactive
same,outcome,[5],inactive
N#Cc1ccnc(Nc2cc(C3CCN(C4COC4)CC3)cc(N3CCC(F)(F)C3)n2)c1,AC50,[1],2.63 µM (active)
same,AC50,[2],5.25 µM (active)
same,AC50,[3],1.48 µM (active)
same,AC50,[4],5.9 µM (active)
same,IC50,[5],11.8 µM (active)
O=S(=O)(Nc1ccc(-c2cccnc2)c2cccnc12)c1cccc(C(F)(F)F)c1,AC50,[1],11.8 µM (active)
same,AC50,[2],16.6 µM (active)
same,AC50,[3],14.8 µM (active)
same,AC50,[4],7.42 µM (active)
same,outcome,[5],inactive
